As usually defined, the inhibition is the drop in the measured response relative to a control, in per cent.

The nature of assay [1]: antimalarial activity against Dd2 strain (AID 2302;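 active = growth inhibition above 50% at the single 2 µM test dose, taken to imply half-maximal potency below 2 µM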;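 note: 0% = DMSO untreated growth and 100% = chloroquine plus artemisinin killed control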). As to conditions: P. falciparum Dd2 in RBCs, LDH growth readout, 72 h; at 2 µM; active compounds read high.
A short description of assay [2]: HepG2 cytotoxicity, primary screen, cytotoxicity control for P. falciparum antimalarial project, cell-based, ATP luminescence (AID 2303;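 active = inhibition above 50%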;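 note: 0% = DMSO wells and 100% = digitonin-killed cells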). Particulars: HepG2 viability, 24-48 h, at 10 µM, active compounds read high.
For assay [3], the target named is L-lactate dehydrogenase (Plasmodium falciparum (isolate CDC / Honduras)) (UniProt Q27743). Kind of assay: PfLDH activity inhibition – cell lysate, 3D7 strain, counter-screen for P. falciparum growth inhibition project (AID 2304).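 Note: 0% = vehicle and 100% = reference inhibitor.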 Particulars: P. falciparum 3D7 crude extract, LDH APAD/NBT absorbance; at 2 µM; active compounds read high. (In general: The purpose of a counterscreen is to sort out artefacts and off-target activity.)

Assay [4] is described as follows: inhibition of 3D7 malaria parasite growth – strain 3D7 (AID 2306).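 Note: 0% = DMSO wells and 100% = chloroquine plus artemisinin control wells.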 As to conditions: P. falciparum 3D7 erythrocytic growth, LDH absorbance, 72 h; at 2 µM; active compounds read high.
The target in assay [5] is Calcium-dependent protein kinase 1 (Plasmodium falciparum (isolate 3D7)) (UniProt P62344). Kind of assay: PfCDPK1 kinase inhibitors, biochemical, TCAMS library (AID 1159585; cut-off not given, nearly all actives have IC50 up to about 0.98 µM;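 note: inhibitors leave more ATP so luminescence rises with inhibition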). Particulars: recombinant PfCDPK1, Kinase-Glo ATP depletion luminescence. For orientation: Kinase-Glo measures the ATP left after a reaction by luminescence.
Assay [6] addresses Plasmodium falciparum protein kinase 6 (PK6, PF3D7_1337100) (UniProt Q8IDW1). Kind of assay: PfPK6 kinase inhibitors, biochemical, TCAMS library (AID 1159586). As to conditions: recombinant PfPK6, Kinase-Glo ATP depletion luminescence.
For assay [7], the target named is Protein kinase 7 (PK7), Plasmodium falciparum 3D7 (PF3D7_0213400) (UniProt Q7YTF7). Kind of assay: inhibition of Plasmodium PK7 catalytic activity – biochemical, TCAMS antimalarial set, Kinase-Glo luminescence (AID 1159587). Particulars: recombinant PfPK7, Kinase-Glo ATP depletion luminescence.
In assay [8] the target is Calcium-dependent protein kinase 4 (Plasmodium falciparum (isolate 3D7)) (UniProt Q8IBS5). In words: PfCDPK4 kinase inhibitors, biochemical, TCAMS library (AID 1159588; cut-off not given, nearly all actives have IC50 up to about 0.91 µM). Particulars: recombinant PfCDPK4, Kinase-Glo ATP depletion luminescence.

Unmarked numbers belong to inactive results. For part of these data: Results with a measured potency or affinity are listed apart. Activity calls are given as the source filed them. Unless noted, the rule behind the calls is not given here.

Chain of Protein kinase 7 (PK7), Plasmodium falciparum 3D7 (PF3D7_0213400) (Q7YTF7 1-343): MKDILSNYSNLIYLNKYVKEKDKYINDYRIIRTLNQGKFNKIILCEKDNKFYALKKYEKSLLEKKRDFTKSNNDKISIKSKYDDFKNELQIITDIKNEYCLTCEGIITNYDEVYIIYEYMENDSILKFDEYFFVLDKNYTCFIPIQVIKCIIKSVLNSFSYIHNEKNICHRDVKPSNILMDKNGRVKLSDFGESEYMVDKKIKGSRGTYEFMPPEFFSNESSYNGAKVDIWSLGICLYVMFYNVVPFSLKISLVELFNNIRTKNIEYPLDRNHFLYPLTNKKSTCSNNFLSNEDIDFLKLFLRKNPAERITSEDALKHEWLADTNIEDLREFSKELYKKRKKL
Chain of Calcium-dependent protein kinase 1 (Plasmodium falciparum (isolate 3D7)) (P62344 whole entry, looked up): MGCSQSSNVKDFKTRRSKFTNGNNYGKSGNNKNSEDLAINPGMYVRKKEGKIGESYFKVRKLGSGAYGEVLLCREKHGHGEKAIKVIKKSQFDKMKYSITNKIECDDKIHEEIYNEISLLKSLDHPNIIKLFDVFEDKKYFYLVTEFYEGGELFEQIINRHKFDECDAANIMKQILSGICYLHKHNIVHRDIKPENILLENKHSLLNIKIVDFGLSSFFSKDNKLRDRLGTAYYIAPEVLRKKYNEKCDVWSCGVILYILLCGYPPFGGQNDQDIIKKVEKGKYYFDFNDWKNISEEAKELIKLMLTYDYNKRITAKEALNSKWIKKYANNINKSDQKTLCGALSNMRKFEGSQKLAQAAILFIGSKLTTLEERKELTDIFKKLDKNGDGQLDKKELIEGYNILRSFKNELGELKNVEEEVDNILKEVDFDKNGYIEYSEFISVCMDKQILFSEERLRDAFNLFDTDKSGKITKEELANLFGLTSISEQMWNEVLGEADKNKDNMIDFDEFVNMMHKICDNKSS
Chain of L-lactate dehydrogenase (Plasmodium falciparum (isolate CDC / Honduras)) (Q27743 whole entry, looked up): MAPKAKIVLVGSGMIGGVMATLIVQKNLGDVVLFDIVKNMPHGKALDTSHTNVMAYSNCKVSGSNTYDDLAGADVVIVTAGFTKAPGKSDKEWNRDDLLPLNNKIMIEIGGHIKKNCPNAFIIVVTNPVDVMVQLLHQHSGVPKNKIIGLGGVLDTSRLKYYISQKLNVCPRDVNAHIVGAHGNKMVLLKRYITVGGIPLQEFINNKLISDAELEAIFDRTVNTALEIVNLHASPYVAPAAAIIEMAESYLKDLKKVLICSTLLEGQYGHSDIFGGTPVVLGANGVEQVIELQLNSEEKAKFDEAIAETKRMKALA
Chain of Calcium-dependent protein kinase 4 (Plasmodium falciparum (isolate 3D7)) (Q8IBS5 whole entry, looked up): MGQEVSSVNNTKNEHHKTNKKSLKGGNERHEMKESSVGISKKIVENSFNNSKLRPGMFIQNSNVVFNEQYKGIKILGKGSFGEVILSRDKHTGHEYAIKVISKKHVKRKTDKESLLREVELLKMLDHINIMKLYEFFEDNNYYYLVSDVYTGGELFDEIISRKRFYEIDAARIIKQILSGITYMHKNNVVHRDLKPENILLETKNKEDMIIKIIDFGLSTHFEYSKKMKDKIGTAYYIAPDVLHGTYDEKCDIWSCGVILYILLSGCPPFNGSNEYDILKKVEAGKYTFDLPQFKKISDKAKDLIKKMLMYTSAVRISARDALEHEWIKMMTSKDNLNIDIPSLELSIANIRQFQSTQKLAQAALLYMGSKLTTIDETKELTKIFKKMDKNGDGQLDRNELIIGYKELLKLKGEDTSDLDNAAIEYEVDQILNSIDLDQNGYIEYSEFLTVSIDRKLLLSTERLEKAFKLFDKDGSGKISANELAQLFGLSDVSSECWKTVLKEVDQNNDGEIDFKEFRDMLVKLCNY
Chain of Plasmodium falciparum protein kinase 6 (PK6, PF3D7_1337100) (Q8IDW1 1-305): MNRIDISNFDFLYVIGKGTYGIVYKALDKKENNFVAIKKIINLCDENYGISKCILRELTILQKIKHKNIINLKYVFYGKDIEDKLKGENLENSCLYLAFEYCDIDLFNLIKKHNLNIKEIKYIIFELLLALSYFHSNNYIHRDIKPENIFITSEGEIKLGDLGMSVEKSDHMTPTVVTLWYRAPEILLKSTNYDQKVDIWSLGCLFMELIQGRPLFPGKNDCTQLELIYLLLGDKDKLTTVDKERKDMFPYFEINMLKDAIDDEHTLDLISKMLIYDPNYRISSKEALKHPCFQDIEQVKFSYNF

In the case of `COc1cccc(NC(=O)c2cc([N+](=O)[O-])ccc2NC(=O)CN2CCc3ccccc3C2)c1`, the growth inhibition in assay [1] was 37%; in assay [4], 100% (active). Besides, the inhibition was 5% in assay [2] and -1% in assay [3]. Also, the outcome in assay [5], in assay [6], in assay [7] and in assay [8] was inactive.
For the molecule `CCOC(=O)CCCCOc1c(OC)cc(Cc2cnc(N)nc2N)cc1OC`, the growth inhibition in assay [1] was 0%; in assay [4], 95% (active). In addition, the inhibition is -8% in assay [2] and 5% in assay [3]. Moreover, the result in assay [5], in assay [6], in assay [7] and in assay [8] was inactive.
`COc1ccc(-c2ccc(NC(=O)c3cccc(Cl)c3)cc2)cc1CN1CCC(O)CC1`: the growth inhibition is 12% in assay [1] and 102% (active) in assay [4]. In addition, the results for the inhibition in assay [2] and in assay [3] were 15% and -5%, respectively. The outcome in assay [5], in assay [6], in assay [7] and in assay [8] was inactive.
For the molecule `O=C(CCCCCNC(=O)c1ccc(O)c(-c2ccc(Cl)c(Cl)c2)c1)NCc1cccc(C(F)(F)F)c1`, the growth inhibition in assay [1] is 10%; in assay [4], 92% (active). Further, the inhibition in assay [2] and in assay [3] was 2% each time. Besides, the result in assay [5], in assay [6], in assay [7] and in assay [8] was inactive.
In the case of `O=C(Nc1cccc(C(F)(F)F)c1)c1ccc(S(=O)(=O)NC2CCN(CC3CCCCC3)C2)cc1` (centres undefined), the growth inhibition was -3% in assay [1] and 92% (active) in assay [4]. Further, the inhibition in assay [2] is 16%; in assay [3], -4%. Further, the result in assay [5], in assay [6], in assay [7] and in assay [8] was inactive.
Regarding `O=C(NCCc1ccccc1)N(Cc1ccccc1-c1cccc(CNCCc2ccccc2)c1)C1CCN(Cc2ccccc2)CC1`, the growth inhibition in assay [1] was 88% (active); in assay [4], 100% (active). In addition, the inhibition was 100% (active) in assay [2] and 4% in assay [3]. For the same molecule, the outcome in assay [5], in assay [6], in assay [7] and in assay [8] was inactive.
As for `CCC(=O)c1c(C)n(-c2ncnc3c2nc(C)n3-c2ccc(C)cc2C)c2ccccc12`, the results for the growth inhibition in assay [1] and in assay [4] were 78% (active) and 96% (active), respectively. Besides, the inhibition in assay [2] is -16%; in assay [3], -2%. In addition, the outcome in assay [5], in assay [6], in assay [7] and in assay [8] was inactive.
As to `O=C(/C=C/c1ccc(Cl)c(Cl)c1)NCCCCCN1CCCC(C(=O)Nc2ccc(F)c(Cl)c2)C1` (centres undefined), the growth inhibition was 2% in assay [1] and 99% (active) in assay [4]. Also, the inhibition in assay [2] was 28%; in assay [3], 1%. For the same molecule, the outcome in assay [5], in assay [6], in assay [7] and in assay [8] was inactive.
In the case of `N#Cc1ccc(N(CCOC(=O)c2ccccc2)Cc2ccccc2C(F)(F)F)cc1C(F)(F)F`, the growth inhibition in assay [1] is 67% (active); in assay [4], 92% (active). For the same molecule, the inhibition in assay [2] was 6%; in assay [3], -1%. In addition, the outcome in assay [5], in assay [6], in assay [7] and in assay [8] was inactive.
Consider `Cc1cc(N2CCCC2)nc(Nc2ccc(NC(=O)c3ccc(Br)o3)cc2)n1`, for which the results for the growth inhibition in assay [1] and in assay [4] were 57% (active) and 99% (active), respectively. The inhibition in assay [2] is 17%; in assay [3], 0%. For the same molecule, the result in assay [5], in assay [6], in assay [7] and in assay [8] was inactive.
Consider `O=C(/C=C/c1cccc(C(F)(F)F)c1)NCCCCCN1CCC(c2c[nH]c3ccccc23)CC1`, for which the growth inhibition in assay [1] was 14%; in assay [4], 90% (active). For the same molecule, the inhibition in assay [2] was 70% (active); in assay [3], 0%. In addition, the result in assay [5], in assay [6], in assay [7] and in assay [8] was inactive.
Consider `CNc1ccc(CNCc2ccc(-c3ccc(-c4nc5ccc(F)cc5[nH]4)cc3)cc2)cc1`, for which the growth inhibition is 95% (active) in assay [1] and 101% (active) in assay [4]. The inhibition in assay [2] is 38%; in assay [3], -5%. Moreover, the outcome in assay [5], in assay [6], in assay [7] and in assay [8] was inactive.
Regarding `CCOc1c(CNCCCNc2cc(=O)c3ccccc3[nH]2)cc(Br)cc1OC`, the growth inhibition in assay [1] is 18%; in assay [4] it was 80% (active). Also, the inhibition in assay [2] is 10%; in assay [3] it was -9%. Besides, the result in assay [5], in assay [6], in assay [7] and in assay [8] was inactive.
With `c1cc(CN2CCC(CCN3CCCCC3)CC2)cc(-c2csc(-c3nc4ccccc4[nH]3)c2)c1`, the growth inhibition in assay [1] and in assay [4] was 99% (active) in each case. Also, the inhibition in assay [2] was 89% (active); in assay [3] it was -3%. Besides, the result in assay [5], in assay [6], in assay [7] and in assay [8] was inactive.
For the molecule `CC[C@H](C)CNC(=O)c1cccc(-c2ccc(CN3CCC(N4CCCC4)CC3)cc2)n1`, the growth inhibition in assay [1] was 82% (active); in assay [4] it was 101% (active). Moreover, the inhibition in assay [2] was 41%; in assay [3], -2%. The result in assay [5], in assay [6], in assay [7] and in assay [8] was inactive.
As for `Oc1cccc2ccc(Nc3ccccn3)nc12`, the growth inhibition is 93% (active) in assay [1] and 99% (active) in assay [4]. Also, the figures for the inhibition in assay [2] and in assay [3] were 72% (active) and 3%, respectively. The result in assay [5], in assay [6], in assay [7] and in assay [8] was inactive.
Regarding `c1cc(Nc2nccc(-c3cnn4ncccc34)n2)cc(-c2cnco2)c1`, the figures for the growth inhibition in assay [1] and in assay [4] were 83% (active) and 96% (active), respectively. Also, the inhibition in assay [2] is 54% (active); in assay [3], 3%. Further, the result in assay [5], in assay [6], in assay [7] and in assay [8] was inactive.
For the molecule `CCN(CC)CCNc1nc(C=Cc2ccc(Cl)cc2)nc2cc3ccccc3cc12`, the growth inhibition was 99% (active) in assay [1] and 100% (active) in assay [4]. In addition, the inhibition in assay [2] was 83% (active); in assay [3], -3%. Besides, the outcome in assay [5], in assay [6], in assay [7] and in assay [8] was inactive.

The record behind these values is PubChem BioAssay.
